Bioassay records (PubChem BioAssay)
Most compounds without a hit are left out; they make up all but 10% or so of the library.
Luc counter: counter-screen: inhibitors of Kinase-Glo firefly luciferase; Q27757; Kinase-Glo luciferase, ATP luminescence, 8 min; Potency, µM (titrated, usually from 38.3 µM), most hits filed as inhibitors; 200,000 tested, 0.28% active; active = well fitted inhibition curve with a large enough effect; inconclusive = small, poorly fitted or top-dose-only effect; note: nearly all actives have a fitted effect of over 60% in size
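Substrate mix (final 50 mM imidazole pH 7.2, 50 mM KCl, 7 mM MgCl2, 10 uM ATP, 0.01% Tween 20, 0.05% BSA) plus pin-tool compound, then Kinase-Glo detection mix; 8 min ambient, luminescence read.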
ALDH1A1 block: blocks purified human ALDH1A1 activity; 220,000 tested, 7.3% active; P00352; Potency, µM (doses to about 75.3 µM), actives largely listed as inhibitors; Purified ALDH1A1, NADH fluorescence, propionaldehyde substrate
PNC assembly inh: inhibitors of perinucleolar compartment assembly | PC3M PTB-GFP, PNC prevalence imaging, 16 h; active compounds read low | activity change (PNC), negative = inhibition, % at 10 µM | 140,000 tested, 3.1% active | AID 2417;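 active = readout at or below -70, meaning at least 70% loss of cells showing the perinucleolar compartment, a nuclear body marking cancer cells; inconclusive = readout between -30 and a set limit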
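PC3M cells stably expressing PTB-GFP, 750–1000 cells/well, treated 16 h at 37 °C with compound (23 nl of library stock), in duplicate. After paraformaldehyde fixation and Hoechst stain, imaged at 20x; PNC prevalence scored by image analysis.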
HPGD inh: HPGD (human) dehydrogenase inhibition. P15428. purified HPGD, NADH fluorescence kinetic, PGE2 substrate. Potency, µM, most hits filed as inhibitors. 150,000 tested, 4.3% active. AID 894
Target sequence (P15428 whole entry, looked up): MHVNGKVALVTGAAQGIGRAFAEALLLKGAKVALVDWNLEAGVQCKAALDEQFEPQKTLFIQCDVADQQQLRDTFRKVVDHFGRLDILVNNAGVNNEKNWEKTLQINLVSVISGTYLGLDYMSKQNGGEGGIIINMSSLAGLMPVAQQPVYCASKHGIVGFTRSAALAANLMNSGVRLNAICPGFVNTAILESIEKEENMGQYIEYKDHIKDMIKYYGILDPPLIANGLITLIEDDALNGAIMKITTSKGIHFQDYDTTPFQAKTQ
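NADH formation kinetics: reaction with 30 uM PGE2 and 1 mM NAD+ (final), 20 nM enzyme, Tris-HCl pH 8 with Tween 20, after 15 min compound preincubation at room temperature. Fluorescence change, last versus first of five reads.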
LMNA splice mod: changes lamin A minigene splicing in HeLa cells | Potency, µM (titrated, usually from 46.1 µM), usual class: inhibitors | 200,000 tested, 0.01% active | HeLa LMNA splicing GFP/RFP minigene ratio, 48 h | AID 1487; active = well fitted inhibition curve with a large enough effect in the signal ratio, with a control signal flat, not every such curve was filed as active; inconclusive = small, poorly fitted or top-dose-only effect, or effect the other way, or a change in a side signal; the % refers to the signal ratio
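S3 HeLa stable clones carrying a lamin A-EGFP splicing minigene plus DsRed2 were seeded at 600 cells/well in Opti-MEM with 2% FBS, pin-dosed and incubated 48 h at 37°C. Acumen cytometry (488 nm) gave the GFP/RFP total-intensity ratio.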
Numbers stand for hits; [ ] = remark or other dose. Unless noted, calls come from the whole dose curve; as a rule, active = well fitted inhibition curve with a large enough effect (not every such curve was filed as active); inconclusive = small, poorly fitted or top-dose-only effect, or another doubt; inactive = no such curve, though single readings can be large or run the other way.

Screening O=C1C=CC2(OCCCO2)C(Br)=C1 returned ALDH1A1 block inactive[13.5 µM].
Screening COc1cc(C(Nc2ccc3c(c2)OCO3)C(=O)NC2CCCCC2)cc(OC)c1OC (stereo not drawn) returned Luc counter inactive, ALDH1A1 block 0.63µM, PNC assembly inh inactive, HPGD inh inactive and LMNA splice mod inactive.
CN1CCN(C(=S)NC(=O)c2ccco2)CC1 was read as Luc counter inactive and ALDH1A1 block inactive.
CCOc1ccc(N/C=C/C(=O)c2ccccc2)c([N+](=O)[O-])c1 was read as Luc counter 11µM, ALDH1A1 block inactive, PNC assembly inh inactive, HPGD inh inactive and LMNA splice mod inactive.
Screening CCS(=O)(=O)N1CCN(c2ccc(Cl)cc2[N+](=O)[O-])CC1 returned Luc counter inactive, ALDH1A1 block inactive, PNC assembly inh -83, HPGD inh inactive and LMNA splice mod inconclusive.
Screening Cc1nc(CSc2nsc(/C=C/N(C)C)c2C#N)cs1 returned Luc counter inactive, ALDH1A1 block 6.3µM and LMNA splice mod inactive.
CCn1c(-c2ccccc2)c[nH]c1=S was read as Luc counter inactive, ALDH1A1 block 28.2µM, PNC assembly inh inactive, HPGD inh inactive and LMNA splice mod inactive.
For CCCNC(=O)NC(=O)COC(=O)c1ccc(S(=O)(=O)N(C)c2ccccc2OC)cc1 the results were Luc counter inactive, ALDH1A1 block 13µM and LMNA splice mod inconclusive.
Screening Nc1ccc(-c2cnc(-c3ccc(N)cc3)nc2)cc1 returned Luc counter inactive, ALDH1A1 block inconclusive, PNC assembly inh -123, HPGD inh inconclusive and LMNA splice mod inactive.
For COc1ccc(OC)c(CCNc2ncnc3onc(-c4ccc(F)cc4)c23)c1 the results were LMNA splice mod inactive.
`CC1(C)CC(=O)C(C=Nc2ccc3cn[nH]c3c2)=C(O)C1` gave Luc counter inactive, ALDH1A1 block 14.1µM, PNC assembly inh inactive, HPGD inh inactive and LMNA splice mod inactive.
`Cc1cc(C(=O)COC(=O)c2cc(O)c3ccccc3c2O)c(C)n1CC1CCCO1` (stereo not drawn) gave Luc counter inactive and ALDH1A1 block 28µM.
For Cc1cc(C)cc(-n2cccc2/C=C2/C(=N)N3C(=NC2=O)SN=C3S(C)(=O)=O)c1 the results were Luc counter inactive, ALDH1A1 block 5µM and LMNA splice mod inactive.
Screening COCCn1c(CNC(=O)c2cccc(N(C)C)c2)nc2cccnc21 returned LMNA splice mod inactive.
CC(C)CCNC(=S)Nc1ccc2nc3n(c(=O)c2c1)CCCCC3 was read as Luc counter inactive, ALDH1A1 block inconclusive, PNC assembly inh inactive, HPGD inh 4.47µM and LMNA splice mod inconclusive.
Cc1cc(C)c(C#N)c(SCC(=O)C(C)(C)C)n1 was read as Luc counter inactive, ALDH1A1 block inconclusive, PNC assembly inh inactive, HPGD inh 31.6µM and LMNA splice mod inactive.
CCOC(=O)N(C)OC(=O)Nc1ccc(Cl)c(Cl)c1 was read as Luc counter inactive, ALDH1A1 block 4µM, PNC assembly inh inactive, HPGD inh inconclusive and LMNA splice mod inactive.
Screening N#[N+]c1ccc(Nc2ccccc2)cc1 returned Luc counter inactive[7.66 µM], ALDH1A1 block inactive[13.5 µM] and HPGD inh inactive.
`CCN(CC)S(=O)(=O)c1ccc2oc(C(=O)N3CCOCC3)c(C)c2c1` gave Luc counter inactive, ALDH1A1 block inactive, PNC assembly inh inconclusive, HPGD inh inconclusive and LMNA splice mod inactive.
Screening Cc1ccccc1NC(=O)CSc1nnc(-c2cccc(Cl)c2)o1 returned LMNA splice mod inactive.
Cc1cc(C)c2c(-n3cccc3)c(C(=O)NNS(=O)(=O)c3ccc(Br)cc3)sc2n1 was read as Luc counter inactive, ALDH1A1 block 0.089µM, PNC assembly inh inactive, HPGD inh inactive and LMNA splice mod inactive.
O=C(Nc1ccccc1C(=O)N/N=C/c1ccco1)c1ccccc1 was read as Luc counter inconclusive, ALDH1A1 block inactive, PNC assembly inh inactive, HPGD inh inactive and LMNA splice mod inactive.
Screening COCCNc1nc(-c2cccc(OC)c2)nc2ccccc12 returned Luc counter inactive, ALDH1A1 block inactive, HPGD inh inactive and LMNA splice mod inactive.
For COc1ccc(OC)c(NC(=O)CN2C(=O)CCc3cc(S(=O)(=O)N4CCCCC4)ccc32)c1 the results were LMNA splice mod inactive.
Screening Cc1ccc(-n2ncc(C(=O)NCCN3CCOCC3)c2C2CCN(C(=O)OC(C)(C)C)CC2)c(C)c1 returned LMNA splice mod inactive.
Screening NCCOc1ccc(C23CC4CC(CC(C4)C2)C3)cc1 returned Luc counter inactive, ALDH1A1 block 22µM and LMNA splice mod inconclusive.
For CCC(=O)Nc1ccc(S(=O)(=O)N2CCOCC2)cc1 the results were Luc counter inactive, ALDH1A1 block inactive, PNC assembly inh -80.4, HPGD inh inactive and LMNA splice mod inactive.
Screening Cc1nc(C)n(CC(O)COc2ccc3c(c2)CCC3)n1 (stereo not drawn) returned Luc counter inactive, ALDH1A1 block inactive, PNC assembly inh inconclusive, HPGD inh inactive and LMNA splice mod inactive.
`COc1ccccc1N1CCN(CC(=O)NCC2CCCO2)CC1` (stereo not drawn) gave Luc counter inactive, ALDH1A1 block inconclusive, PNC assembly inh -119, HPGD inh inactive and LMNA splice mod inactive.
For COc1ccc(C(=O)N2CCC3(CCN(C)CC3)CC2)cc1 the results were Luc counter inactive, ALDH1A1 block inactive and HPGD inh inactive.
Screening COCCNC(=O)CCN1C(=O)c2cccnc2Oc2ccc(C)cc21 returned LMNA splice mod inactive.
For OC[C@H]1O[C@@H](n2cnc3c(NC4CCCC4)ncnc32)[C@H](O)[C@@H]1O the results were Luc counter inactive, ALDH1A1 block inactive, PNC assembly inh -115, HPGD inh inactive and LMNA splice mod inactive.
`Cc1cc2nnn(-c3nnc(-c4ccccc4)c4ccccc34)c2cc1C` gave Luc counter inactive, ALDH1A1 block inactive, PNC assembly inh -109.4, HPGD inh inactive and LMNA splice mod inactive.
C=CCSc1nc2sc3c(c2c(=O)n1CC)CCc1ccccc1-3 was read as Luc counter inactive, ALDH1A1 block 1.58µM, PNC assembly inh inactive, HPGD inh 2.24µM and LMNA splice mod inactive.
